# Reference: ChEMBL document CHEMBL3433997, “St. Jude Leishmania screening dataset” (2016)
# Target: Glucose transporter (Leishmania mexicana) (UniProt O61059)
# Assay: ST_JUDE_LEISH: Cytotoxicity at 2uM final concentration against transgenic Leishmania Mexicana promastigotes LmGT2 that are glucose transport deficient and complemented with the L. Mexicana glucose transporter 2. Activity is measured by DNA content using SYBR green in vitro
# Type: functional
row,SMILES,inhibition [%]
1,O=C(NC1CCCCC1)N(Cc1cccc(-c2ccc(CNCc3ccc4c(c3)OCO4)cc2)c1)C1CCN(Cc2ccccc2)CC1,3.16
2,O=C(Nc1cccc(-c2nc3ccccc3[nH]2)c1)c1cccc(NC(=O)c2ccco2)c1,0.63
3,CCN1C(=O)C(CC(=O)Nc2cccc(Cl)c2)N(Cc2ccc(OC)c(OC)c2)C1=S (stereo not given),0.57
4,CCc1ccc(OCc2ccccc2C(=O)Nc2ccc3nc(C)cc(N)c3c2)cc1,1.97
5,CC(=O)c1c(C)[nH]c(C(=O)Nc2ccc(-c3nc4ccc(C)cc4s3)cc2)c1C,2.35
6,N#Cc1ccc(CN2CCC(Oc3ccc(NC(=O)c4cccs4)cc3)C2)cc1 (stereo not given),0.05
7,Cc1nc(-c2ccc(-c3ccc(NC(=O)c4coc5ccc(N6CC(C)NC(C)C6)cc45)cc3)c(C)c2)no1 (stereo not given),6.24
8,O=C(CC(=O)Nc1cc(Cl)cc(Cl)c1)Nc1cc(Cl)cc(Cl)c1,0.68
9,Nc1nc(N)c2c(Cl)c(N(Cc3ccccc3)Cc3ccccc3)ccc2n1,7.75
10,CCC(C)c1ccc(NC(=O)c2ccc(S(=O)(=O)Nc3ccc(OC)c(N4CCN(CC5CC5)CC4)c3)cc2)cc1 (stereo not given),-1.88
11,CC(=O)Nc1nc(N)c2c(ccc3c2ccn3CC(C)C)n1,-0.95
12,Cc1cc(NC2CCN(Cc3ccccc3)CC2)nc(NCCCCc2ccccc2)n1,4.87
13,CC(C)CCNc1nc(NCCc2ccccc2)c2cc(O)ccc2n1,-2.18
14,O=C(Nc1cccc(OCCN2CCCC2)c1)Nc1ccc(Cl)c(Cl)c1,4.58
15,CN(Cc1cccc(C#N)c1)C1CCN(c2cc(NC(=O)c3ccc(F)cc3)ccn2)CC1,4.06
16,OC1CCC(Nc2ccc3ncc(-c4ccc5ccccc5c4)n3n2)CC1 (stereo not given),3.53
17,CC(=O)Nc1ccc(-c2nc3ccc(-c4nc5ccc(NC(C)=O)cc5[nH]4)cc3[nH]2)cc1,5.3
18,Cc1ccc(-c2cccc3c(NC(=O)Nc4ccc5nccc(N6CCN(C)CC6)c5c4)cccc23)cn1,7.64
19,CCOCCCn1c(=N)c(C(=O)NCc2ccc(OC)cc2)cc2c(=O)n3cccc(C)c3nc21,3.8
20,C/C=C/COc1ccc(-c2c(C)[nH]c(C)c(Cl)c2=O)cc1,4.16
21,Oc1ccc(CNCC2CCN(CC3CCCCC3)CC2)cc1,5.43
22,Cn1c(/C=C/C(=O)NC2CCC(CCN3CCc4ccc(C#N)cc4CC3)CC2)cc2ccccc21 (stereo not given),3.48
23,CCn1c(-c2nonc2N)nc2c(-c3cccc(NC(=O)Nc4cccc(OC)c4)c3)ncc(OCCCN)c21,1.32
24,CCCOc1ccc(CCNCCCCNCCc2ccc(OCCC)c3ccccc23)c2ccccc12,105
25,CN1CCN(CCCCCNc2c3ccccc3nc3ccccc23)CC1,17.9
